# Test results from PubChem BioAssay (EPA / NIEHS).
# Records with an inconclusive call do not appear. Calls of active or inactive are those of the source. How the source made its calls: active means hit-call score of the fitted dose curve at least 0.9, where 1 is the maximum; inconclusive means response in the unintended direction; inactive means score below 0.9.
# How the values were obtained:
# [1] = target: rat Vasopressin 1 Receptor (V1), Avpr1a (gene 25107) (UniProt P30560); assay: NVS_GPCR_rV1: NovaScreen (NVS) G Protein-Coupled Receptor Assay for rat Vasopressin 1 Receptor (V1) (AID 2283316)
# Summary of the method: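 Radioligand binding on rat liver membranes, 1.5 h incubation, filter-based scintillation counting. Single 25 uM screen in duplicate; chemicals meeting threshold (e.g. 30% inhibition) run in concentration-response up to 50 uM.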
# [2] = target: rat Gamma-Aminobutyric Acid Type B Receptor (GABBR), Gabbr1 (gene 81657) (UniProt Q9Z0U4); assay: NVS_GPCR_rGABBR: NovaScreen (NVS) G Protein-Coupled Receptor Assay for rat Gamma-Aminobutyric Acid Type B Receptor (GABBR) (AID 2283301)
# Summary of the method: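 Radioligand displacement on rat cortical membranes, 1 h, filter-based scintillation counting. Primary screen at 25 uM in duplicate; compounds passing threshold re-tested in concentration-response up to 50 uM; loss of binding fitted against DMSO.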
# [3] = target: Adra2b (gene 24174) (UniProt P19328); assay: NVS_GPCR_rmAdra2B: NovaScreen (NVS) G Protein-Coupled Receptor Assay for hybird cells Adrenergic, Alpha 2B Receptor (Adra2B) (AID 2283306)
# Summary of the method: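 Radioligand filter-binding assay on membrane proteins from neuroglioma/blastoma hybrid cells (rodent), 1 h after dosing; scintillation counting, loss of signal vs DMSO. Primary screen in duplicate at 25 uM, actives then run in concentration series.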
# [4] = target: rat Opioid Receptor, Non-selective Sodium (Na+) Binding, Oprm1 (gene 25601) (UniProt P33535); assay: NVS_GPCR_rOpiate_NonSelectiveNa: NovaScreen (NVS) G Protein-Coupled Receptor Assay for rat Opioid Receptor, Non-selective Sodium (Na+) Binding (AID 2283311)
# Summary of the method: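 Rat forebrain membranes, radioligand displacement with filter scintillation counting, 1.5 h incubation. Screened in duplicate at 25 µM; hits then run in concentration-response up to 50 µM; loss of binding fitted versus DMSO.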
# [5] = target: rat Somatostatin Receptor (SST), Sstr1 (gene 25033) (UniProt P28646); assay: NVS_GPCR_rSST: NovaScreen (NVS) G Protein-Coupled Receptor Assay for rat Somatostatin Receptor (SST) (AID 2283314)
# Summary of the method: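 Rat forebrain membranes; radioligand displacement read by filter-based scintillation counting 1 h after dosing. Primary screen in duplicate at 25 uM. Actives (e.g., 30% inhibition) were rerun as concentration-response to 50 uM max and fitted against DMSO.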
# [6] = target: rat Neonicotinoid receptor (NNR), Chrna7 (gene 25302) (UniProt Q05941); assay: NVS_LGIC_rNNR_BungSens: NovaScreen (NVS) Ligand-Gated Ion Channel Assay for rat Neonicotinoid receptor (NNR) (AID 2283315)
# Procedure: NVS_LGIC_rNNR_BungSens is a biochemical, single-readout assay that uses extracted gene-proteins from Rat cortical membranes in a tissue-based cell-free assay. Measurements were taken 2.5 hours after chemical dosing in a 48-well plate.NVS_LGIC_rNNR_BungSens is one of one assay component(s) measured or calculated from the NVS_LGIC_rNNR_BungSens assay. It is designed to make measurements of radioligand binding, a form of binding reporter, as detected with scintillation counting signals by Filter-based radiodetection technology.Data from the assay component NVS_LGIC_rNNR_BungSens was analyzed into 1 assay endpoint. This assay endpoint, NVS_LGIC_rNNR_BungSens, was analyzed in the positive analysis fitting direction relative to DMSO as the negative control and baseline of activity. Using a type of binding reporter, loss-of-signal activity can be used to understand changes in the binding as they relate to the gene Chrna7. Furthermore, this assay endpoint can be referred to as a primary readout, because the performed assay has only produced 1 assay endpoint. To generalize the intended target to other relatable targets, this assay endpoint is annotated to the ion channel intended target family, where the subfamily is ligand-gated ion channel.
# Binding assays used specific radioligands (tritiated, iodinated) with non-radioactive competitive displacement ligands in agonist or antagonist protocols (as indicated) and various reference compounds and inhibitors to titrate specific binding to receptors and transporters. Most enzyme assays (CYPs, kinases, phosphatases, proteases, HDACs) used recombinant protein and specific substrates (fluorescence mostly, some colorimetric and radioactive) and inhibitors, followed by a biochemical separation of substrate and product. All assays for the biochemical HTS were initially run in duplicate at a single concentration (10 uM for CYP450 assays and 25 uM for all others). […] Each assay was run with positive and negative controls, and concurrent controls on every plate. The follow-up (secondary) screen tested active chemical-pairs in concentration series, as well as a few additional assays not tested in the primary screen, some selected negative inactives, and several cases re-run in the concentration series for confirmatory purposes.
# [7] = target: rat Neurokinin-1 Receptor (NK1), Tacr1 (gene 24807) (UniProt P14600); assay: NVS_GPCR_rNK1: NovaScreen (NVS) G Protein-Coupled Receptor Assay for rat Neurokinin-1 Receptor (NK1) (AID 2283309)
# Summary of the method: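 Rat submaxillary gland membranes; radioligand displacement read by filter-based scintillation counting after 1 h. Primary screen in duplicate at 25 uM; actives retested in concentration series; loss of binding fitted versus DMSO.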
# [8] = target: rat Neurokinin-3 Receptor (NK3), Tacr3 (gene 24808) (UniProt P16177); assay: NVS_GPCR_rNK3: NovaScreen (NVS) G Protein-Coupled Receptor Assay for rat Neurokinin-3 Receptor (NK3) (AID 2283310)
# Summary of the method: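 Rat cortical membranes; radioligand binding with filtration and scintillation counting, 2 h after dosing. Primary screen in duplicate at 25 uM, then concentration-response up to 50 uM; loss of binding signal relative to DMSO.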
# [9] = target: rat Adrenergic Receptor, Alpha 2 (Adra2), Non-selective Binding, Adra2a (gene 25083) (UniProt P22909); assay: NVS_GPCR_rAdra2_NonSelective: NovaScreen (NVS) G Protein-Coupled Receptor Assay for rat Adrenergic Receptor, Alpha 2 (Adra2), Non-selective Binding (AID 2283299)
# Summary of the method: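 Rat cortical membranes, radioligand competitive displacement read by filter-based scintillation counting 1.25 hours after dosing. Primary screen in duplicate at 25 uM; actives followed up in concentration series.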
# [10] = target: rat Histamine Receptor (H3), Hrh3 (gene 85268) (UniProt Q9QYN8); assay: NVS_GPCR_rH3: NovaScreen (NVS) G Protein-Coupled Receptor Assay for rat Histamine Receptor (H3) (AID 2283303)
# Summary of the method: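 Rat forebrain membranes incubated 1 h with compound; radioligand displacement measured by filter-based scintillation counting. Single-concentration duplicates at 25 µM, then concentration-response up to 50 µM, relative to DMSO.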
# rat Neurokinin-1 Receptor (NK1), Tacr1 (gene 24807), sequence (P14600 whole entry, looked up): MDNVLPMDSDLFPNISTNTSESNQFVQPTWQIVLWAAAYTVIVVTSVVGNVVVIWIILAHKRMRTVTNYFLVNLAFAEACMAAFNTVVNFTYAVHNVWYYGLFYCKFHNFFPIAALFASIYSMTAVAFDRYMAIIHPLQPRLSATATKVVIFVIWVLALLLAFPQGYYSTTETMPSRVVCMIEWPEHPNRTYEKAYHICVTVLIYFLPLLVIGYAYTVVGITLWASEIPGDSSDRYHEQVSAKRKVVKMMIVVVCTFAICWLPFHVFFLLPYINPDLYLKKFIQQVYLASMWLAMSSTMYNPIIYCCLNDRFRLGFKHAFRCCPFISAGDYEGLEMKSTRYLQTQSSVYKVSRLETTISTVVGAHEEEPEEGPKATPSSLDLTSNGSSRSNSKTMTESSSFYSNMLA
# rat Neonicotinoid receptor (NNR), Chrna7 (gene 25302), sequence (Q05941 whole entry, looked up): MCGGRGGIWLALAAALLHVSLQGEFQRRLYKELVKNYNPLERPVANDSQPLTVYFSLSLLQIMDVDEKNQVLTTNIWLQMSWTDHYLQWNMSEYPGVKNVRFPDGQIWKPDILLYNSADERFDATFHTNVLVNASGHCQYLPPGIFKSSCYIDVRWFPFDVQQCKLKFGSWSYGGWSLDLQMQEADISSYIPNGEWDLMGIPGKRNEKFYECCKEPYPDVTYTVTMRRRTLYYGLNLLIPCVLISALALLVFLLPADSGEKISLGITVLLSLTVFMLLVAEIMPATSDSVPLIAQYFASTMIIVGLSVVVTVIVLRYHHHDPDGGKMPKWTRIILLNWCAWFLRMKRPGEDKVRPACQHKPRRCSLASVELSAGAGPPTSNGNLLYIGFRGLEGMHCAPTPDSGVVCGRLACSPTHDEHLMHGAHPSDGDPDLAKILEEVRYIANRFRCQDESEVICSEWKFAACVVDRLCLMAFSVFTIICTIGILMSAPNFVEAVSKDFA
# Adra2b (gene 24174), sequence (P19328 whole entry, looked up): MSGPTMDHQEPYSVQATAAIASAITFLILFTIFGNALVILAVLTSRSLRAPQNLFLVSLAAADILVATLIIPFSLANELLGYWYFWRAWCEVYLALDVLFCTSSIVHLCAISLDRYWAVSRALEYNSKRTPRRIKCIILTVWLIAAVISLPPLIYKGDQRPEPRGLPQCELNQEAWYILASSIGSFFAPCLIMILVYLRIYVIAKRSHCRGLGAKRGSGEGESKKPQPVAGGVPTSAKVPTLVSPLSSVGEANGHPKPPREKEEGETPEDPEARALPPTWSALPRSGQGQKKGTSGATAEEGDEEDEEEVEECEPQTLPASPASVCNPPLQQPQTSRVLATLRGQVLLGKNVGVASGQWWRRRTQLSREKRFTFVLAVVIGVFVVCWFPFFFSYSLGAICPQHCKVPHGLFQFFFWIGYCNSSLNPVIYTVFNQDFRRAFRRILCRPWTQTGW
# rat Neurokinin-3 Receptor (NK3), Tacr3 (gene 24808), sequence (P16177 whole entry, looked up): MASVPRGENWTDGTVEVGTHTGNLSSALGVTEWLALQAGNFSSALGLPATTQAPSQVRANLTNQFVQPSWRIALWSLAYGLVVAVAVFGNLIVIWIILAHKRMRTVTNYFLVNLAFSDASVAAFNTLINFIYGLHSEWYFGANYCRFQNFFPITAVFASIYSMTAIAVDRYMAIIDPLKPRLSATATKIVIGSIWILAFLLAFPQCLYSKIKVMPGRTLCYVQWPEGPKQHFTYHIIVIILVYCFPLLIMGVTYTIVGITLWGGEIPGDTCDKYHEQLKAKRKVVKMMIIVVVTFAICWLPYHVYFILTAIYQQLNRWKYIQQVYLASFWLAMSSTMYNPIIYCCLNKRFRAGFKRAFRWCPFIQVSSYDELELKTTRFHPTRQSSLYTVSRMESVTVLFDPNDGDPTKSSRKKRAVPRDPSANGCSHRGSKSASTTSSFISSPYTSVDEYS
# rat Vasopressin 1 Receptor (V1), Avpr1a (gene 25107), sequence (P30560 whole entry, looked up): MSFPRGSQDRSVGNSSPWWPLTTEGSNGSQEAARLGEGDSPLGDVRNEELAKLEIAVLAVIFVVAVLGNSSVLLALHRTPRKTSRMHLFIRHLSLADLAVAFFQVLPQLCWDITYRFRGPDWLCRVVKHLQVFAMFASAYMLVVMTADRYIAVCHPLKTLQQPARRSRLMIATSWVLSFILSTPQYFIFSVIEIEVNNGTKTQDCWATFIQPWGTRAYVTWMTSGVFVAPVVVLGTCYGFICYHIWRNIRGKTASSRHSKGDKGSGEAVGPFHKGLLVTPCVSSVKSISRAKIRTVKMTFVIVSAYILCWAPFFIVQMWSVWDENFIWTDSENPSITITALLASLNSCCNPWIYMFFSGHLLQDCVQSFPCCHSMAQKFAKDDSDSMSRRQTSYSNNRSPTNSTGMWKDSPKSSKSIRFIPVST
# rat Opioid Receptor, Non-selective Sodium (Na+) Binding, Oprm1 (gene 25601), sequence (P33535 whole entry, looked up): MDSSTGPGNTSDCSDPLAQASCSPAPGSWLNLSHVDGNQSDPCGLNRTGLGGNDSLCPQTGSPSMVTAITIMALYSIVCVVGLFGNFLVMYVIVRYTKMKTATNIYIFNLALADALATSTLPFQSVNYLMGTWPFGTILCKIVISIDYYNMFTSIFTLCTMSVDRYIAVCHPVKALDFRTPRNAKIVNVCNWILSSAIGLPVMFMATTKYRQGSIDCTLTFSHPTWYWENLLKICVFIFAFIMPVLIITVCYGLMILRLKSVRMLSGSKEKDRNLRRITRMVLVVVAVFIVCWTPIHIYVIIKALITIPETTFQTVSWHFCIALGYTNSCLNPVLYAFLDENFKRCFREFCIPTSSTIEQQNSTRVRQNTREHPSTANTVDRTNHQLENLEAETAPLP
# rat Gamma-Aminobutyric Acid Type B Receptor (GABBR), Gabbr1 (gene 81657), sequence (Q9Z0U4 whole entry, looked up): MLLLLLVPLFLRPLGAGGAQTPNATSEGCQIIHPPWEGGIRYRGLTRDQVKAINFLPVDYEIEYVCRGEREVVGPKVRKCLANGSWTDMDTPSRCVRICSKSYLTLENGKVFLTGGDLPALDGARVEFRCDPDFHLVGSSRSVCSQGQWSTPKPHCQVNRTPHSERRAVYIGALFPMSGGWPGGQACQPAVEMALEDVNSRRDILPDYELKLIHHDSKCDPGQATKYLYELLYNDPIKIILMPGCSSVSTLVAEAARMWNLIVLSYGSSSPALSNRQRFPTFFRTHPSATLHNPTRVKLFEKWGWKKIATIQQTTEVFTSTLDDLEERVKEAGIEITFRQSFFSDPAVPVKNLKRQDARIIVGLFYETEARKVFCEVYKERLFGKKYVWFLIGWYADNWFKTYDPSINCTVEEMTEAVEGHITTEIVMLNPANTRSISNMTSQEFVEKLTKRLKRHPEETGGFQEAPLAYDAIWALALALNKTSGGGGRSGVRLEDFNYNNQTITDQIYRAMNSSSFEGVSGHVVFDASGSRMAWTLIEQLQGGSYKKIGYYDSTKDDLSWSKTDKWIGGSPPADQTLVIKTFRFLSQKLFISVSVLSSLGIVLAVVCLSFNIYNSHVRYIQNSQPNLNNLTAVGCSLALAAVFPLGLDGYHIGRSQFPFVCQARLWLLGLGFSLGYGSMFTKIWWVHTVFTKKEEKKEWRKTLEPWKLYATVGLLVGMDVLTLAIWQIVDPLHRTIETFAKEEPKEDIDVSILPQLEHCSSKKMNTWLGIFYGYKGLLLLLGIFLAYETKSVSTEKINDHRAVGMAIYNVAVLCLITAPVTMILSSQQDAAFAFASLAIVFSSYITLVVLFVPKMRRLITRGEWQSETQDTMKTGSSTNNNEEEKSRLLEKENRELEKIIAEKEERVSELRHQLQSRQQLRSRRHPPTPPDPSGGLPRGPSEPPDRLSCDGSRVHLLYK
# rat Somatostatin Receptor (SST), Sstr1 (gene 25033), sequence (P28646 whole entry, looked up): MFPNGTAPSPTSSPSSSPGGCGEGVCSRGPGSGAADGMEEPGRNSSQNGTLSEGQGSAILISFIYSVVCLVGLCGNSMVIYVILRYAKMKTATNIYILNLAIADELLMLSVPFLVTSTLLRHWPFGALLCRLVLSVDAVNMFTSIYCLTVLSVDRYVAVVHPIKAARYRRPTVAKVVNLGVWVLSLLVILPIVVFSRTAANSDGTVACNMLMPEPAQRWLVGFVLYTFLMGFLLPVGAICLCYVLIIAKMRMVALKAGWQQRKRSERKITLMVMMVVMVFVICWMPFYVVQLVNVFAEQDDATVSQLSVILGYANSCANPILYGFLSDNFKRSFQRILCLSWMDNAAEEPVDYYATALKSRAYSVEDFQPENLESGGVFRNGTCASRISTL
# rat Adrenergic Receptor, Alpha 2 (Adra2), Non-selective Binding, Adra2a (gene 25083), sequence (P22909 whole entry, looked up): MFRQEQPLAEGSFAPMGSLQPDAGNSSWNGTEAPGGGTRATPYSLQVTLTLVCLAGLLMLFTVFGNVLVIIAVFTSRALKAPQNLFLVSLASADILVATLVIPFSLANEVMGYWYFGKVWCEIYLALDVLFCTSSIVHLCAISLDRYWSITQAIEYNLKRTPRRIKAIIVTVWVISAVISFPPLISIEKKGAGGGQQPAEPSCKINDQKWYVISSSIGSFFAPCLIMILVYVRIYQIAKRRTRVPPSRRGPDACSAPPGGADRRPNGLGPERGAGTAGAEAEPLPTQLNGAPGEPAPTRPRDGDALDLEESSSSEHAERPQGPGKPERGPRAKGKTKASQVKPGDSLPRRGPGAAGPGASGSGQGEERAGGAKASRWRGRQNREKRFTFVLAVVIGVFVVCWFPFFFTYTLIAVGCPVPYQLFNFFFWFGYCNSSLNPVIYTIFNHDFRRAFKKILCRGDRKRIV
# rat Histamine Receptor (H3), Hrh3 (gene 85268), sequence (Q9QYN8 whole entry, looked up): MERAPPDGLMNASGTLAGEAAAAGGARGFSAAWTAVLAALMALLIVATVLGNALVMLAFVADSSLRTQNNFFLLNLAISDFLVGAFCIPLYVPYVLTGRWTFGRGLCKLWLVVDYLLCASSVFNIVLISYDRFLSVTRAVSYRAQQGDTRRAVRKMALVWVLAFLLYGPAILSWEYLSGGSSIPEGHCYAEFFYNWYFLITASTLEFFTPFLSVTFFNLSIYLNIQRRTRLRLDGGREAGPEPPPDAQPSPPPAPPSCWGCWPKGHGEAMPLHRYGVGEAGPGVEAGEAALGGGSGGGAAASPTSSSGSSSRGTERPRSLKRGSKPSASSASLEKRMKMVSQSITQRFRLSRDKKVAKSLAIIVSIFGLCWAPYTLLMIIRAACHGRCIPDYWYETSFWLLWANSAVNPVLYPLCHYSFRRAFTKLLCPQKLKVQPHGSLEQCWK
structure (smiles),measurement,setting,value
CCc1cc(C2=C(C(=O)O)N(c3ccccc3C(F)(F)F)S(=O)(=O)c3ccccc32)cc2c1OCO2,AC50,[1],25 µM (active)
Cc1cc(SC2=C(O)C[C@@](CCc3ccc(N)cc3)(C(C)C)OC2=O)c(C(C)(C)C)cc1CO,outcome,[2],inactive
same,outcome,[3],inactive
same,outcome,[4],inactive
same,AC50,[5],17.2 µM (active)
same,outcome,[6],inactive
CCCC[C@H]1CN(CC2CCOCC2)C(=O)OC12CCN(C1(C)CCN(C(=O)c3c(C)ncnc3C)CC1)CC2,AC50,[6],4.46 µM (active)
CC(=O)O,outcome,[1],inactive
NC=O,outcome,[7],inactive
Cc1ccc(-c2cc(C(F)(F)F)nn2-c2ccc(S(N)(=O)=O)cc2)cc1,outcome,[3],inactive
same,outcome,[4],inactive
COC(=O)[C@H]1[C@H]2C[C@@H]3c4[nH]c5cc(OC)ccc5c4CCN3C[C@H]2C[C@@H](OC(=O)c2cc(OC)c(OC)c(OC)c2)[C@@H]1OC,AC50,[8],10.6 µM (active)
same,AC50,[4],21.1 µM (active)
CC(C)c1cccc(C(C)C)c1NC(=O)NS(=O)(=O)c1cc(C(C)(C)O)co1,outcome,[1],inactive
CCc1nc(N)nc(N)c1-c1ccc(Cl)cc1,AC50,[9],6.56 µM (active)
same,AC50,[3],5.45 µM (active)
same,outcome,[4],inactive
same,AC50,[6],10.4 µM (active)
CCN(CC)CCOc1ccc(C(=C(Cl)c2ccccc2)c2ccccc2)cc1,AC50,[3],16 µM (active)
same,AC50,[7],21 µM (active)
same,AC50,[4],21 µM (active)
same,AC50,[6],21 µM (active)
O=C(O)c1cccnc1,outcome,[6],inactive
CN(C)CCCN(C)CCCN(C)C,AC50,[10],25 µM (active)
NCCOCCOCCN,outcome,[2],inactive
CN(C)C(=O)NC1(c2ccccc2)CCN(CCC[C@]2(c3ccc(Cl)c(Cl)c3)CCCN(C(=O)c3ccccc3)C2)CC1,AC50,[7],10.5 µM (active)
same,AC50,[8],0.0731 µM (active)
same,AC50,[4],2.12 µM (active)
CCCCc1nc2cccnc2n1Cc1ccc(-c2ccccc2-c2nnn[nH]2)cc1,outcome,[7],inactive
same,AC50,[8],5.16 µM (active)
same,outcome,[6],inactive
